# From PubChem BioAssay
# Pin1 inh = inhibitors of human Pin1. Q13526. Pin1 FP peptide displacement, HiFluor488, 10 min. Potency, µM (series often up to 115 µM), for the others: at the highest dose activity, negative = inhibition, usual class: inhibitors. 390,000 compounds, 0.009% hits. AID 504891; active = well fitted inhibition curve with a large enough effect in the polarisation, with a control signal flat, not every such curve was filed as active; inconclusive = small, poorly fitted or top-dose-only effect, or effect the other way, or a change in a side signal; inactive = no such curve, though single readings can be large or run the other way; the % refers to the polarisation; also: potency is read from the fitted curve at half-maximal effect
# Tb PGK inh = blocks T. brucei phosphoglycerate kinase. P07378. PGK/GAPDH coupled, Kinase-Glo luminescence, 60 min. Potency, µM (titrated, usually from 57.5 µM), for the others: top-dose activity change, negative = inhibition, usual class: inhibitors. 380,000 compounds, 0.043% hits. AID 602233; also: potency is read from the fitted curve at half-maximal effect; nearly all actives have a fitted effect of over 60% in size
#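 Recombinant glycosomal PGK reaction used 1,3-bisphosphoglycerate generated in-well by GAPDH (100nM final) in 100mM TEA pH 7.6, 5mM MgCl2, 0.01% Tween-20. After 60 minutes at room temperature, ATP was read by Kinase-Glo Plus luminescence end-point.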
# PI4K2A inh = blocks human PI4K2A kinase activity; purified PI4K2A, ADP-Glo luminescence, 1 h; stronger effect = lower value; activity change, negative = inhibition, % at 76.9 µM; 420,000 compounds, 0.13% hits; AID 1346378; in the data active = activity change below about -50%; inconclusive = mostly about -30% to -49%;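 also: -100% = wells without enzyme as full effect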
#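 In this quantitative HTS, ADP production by PI4K2A was quantified luminescently after 1 h at ambient temperature; 100 microM adenosine served as plate-quality control.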
# PI5P4K alpha inh = PI5P4K alpha (human) kinase inhibition | PI5P4Kalpha enzyme, ADP-Glo luminescence, 60 min; stronger effect = lower value | AID 652105 | 330,000 compounds, 1.2% hits | P48426 | max response, %; active = max response of -50% or lower; inconclusive = between -30% and -50%; inactive = -30% or higher; also: value at the top dose of about 77 µM
#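 Compounds were pin-transferred onto PI5P4Kalpha and substrate in HEPES pH 7.4 buffer with EGTA, CHAPS and 5% DMSO. ATP (5 microM final) started the reaction, which ran 60 minutes at room temperature before ADP-Glo detection.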
# Tb PFK block = T. brucei PFK enzyme inhibition; O15648; T. brucei PFK, ADP-Glo luminescence; Potency, µM (top dose mostly 57.5 µM), for inactives: at the top dose activity, negative = inhibition, usual class: inhibitors; 330,000 compounds, 0.17% hits; AID 485367;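 also: potency is read from the fitted curve at half-maximal effect; 0% = uninhibited 1x PFK enzyme wells and -100% = no-enzyme wells; nearly all actives have a fitted effect of over 60% in size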
# Target sequence (O15648 whole entry, looked up): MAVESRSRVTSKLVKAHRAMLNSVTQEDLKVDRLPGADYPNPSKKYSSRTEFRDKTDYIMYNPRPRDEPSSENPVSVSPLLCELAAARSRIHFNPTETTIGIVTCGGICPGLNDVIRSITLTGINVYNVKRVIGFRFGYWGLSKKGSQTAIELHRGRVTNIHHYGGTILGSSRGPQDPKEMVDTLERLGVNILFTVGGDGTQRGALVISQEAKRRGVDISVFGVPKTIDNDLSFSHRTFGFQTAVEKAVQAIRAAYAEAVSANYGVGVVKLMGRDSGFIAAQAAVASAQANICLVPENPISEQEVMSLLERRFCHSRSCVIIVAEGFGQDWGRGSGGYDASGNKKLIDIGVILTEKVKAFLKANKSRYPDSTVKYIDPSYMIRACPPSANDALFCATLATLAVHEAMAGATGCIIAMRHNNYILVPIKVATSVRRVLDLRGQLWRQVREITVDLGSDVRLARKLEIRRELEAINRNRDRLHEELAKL
#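 ADP-Glo luminescence quantified ADP after 45 min at room temperature, with 1.25 nM T. brucei PFK, 0.1 mM ATP and 0.5 mM fructose-6-phosphate in pH 8.0 TEA buffer. qHTS titrations up to 57 µM; curves classified by quality.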
# The depositor's hits bear a star; i = inactive; ? = inconclusive; nt = no result shown. Shown is part of a subset that was picked to be rich in hits. Unless noted, calls follow the shape of the dose curve; as a rule, active = well fitted curve in the direction sought with a large enough effect; inconclusive = small, poorly fitted or top-dose-only effect, or another doubt; inactive = no such curve, though single readings can be large; an effect the other way counts as inactive or inconclusive. Unless noted, % is scaled to controls: 0 for no effect and ±100 for the full control effect.
SMILES,Pin1 inh,Tb PGK inh,PI4K2A inh,PI5P4K alpha inh,Tb PFK block
COC(=O)[C@]12C[C@H](CC(=O)N3CCSCC3)C(=O)N(CCc3ccc(OC)c(OC)c3)C1=C[C@H](COCc1ccccc1)O[C@@H]2C,nt,nt,3.8,nt,nt
Oc1c(Br)cc(Br)cc1C=Nc1ccc2[nH]ncc2c1,?,-9.5%,-16.0,-51.3*,3.1%
O=C1NC(=O)C(=Cc2ccccc2)N1,0.5%,-7.6%,-2.0,-1.5,nt
COc1ccccc1N1C(=O)C=C(Sc2nc(C)cc(C)n2)C1=O,-13.9%,-8.0%,4.2,-57.0*,0.0%
O=C1c2ccccc2C(=O)N1Nc1ccccc1,-0.3%,5.6%,4.4,-5.9,-7.2%
CC[C@@H](CO)NCCN[C@@H](CC)CO,nt,nt,-4.2,nt,nt
COc1ccc(NC(=S)NC(=O)/C=C/c2ccco2)c(OC)c1,?,1.9%,3.3,-3.2,0.5%
Cc1[nH]n(-c2ccc(F)cc2)c(=O)c1C=Nc1ccc(S(=O)(=O)N(C)C)cc1,0.1%,2.4%,-4.8,0.1,3.9%
O=C(O)c1cc([N+](=O)[O-])cc2c1nnn2O,-2.5%,-24.2%,-22.4,-67.4*,-6.4%
COc1ccc(C2c3c(nc(C)[nH]c3=O)Oc3ccc4ccccc4c32)cc1OC (stereo not given),-4.4%,nt,nt,nt,nt
CCCc1ccc(OCC(=O)N2CCN(C(=O)COc3ccc(CCC)cc3OC)CC2)c(OC)c1,nt,nt,-2.0,nt,nt
CNC(=S)N/N=C/c1ccc(-c2ccc(C(=O)O)cc2)o1,1.0%,?,-26.0,-61.7*,-15.1%
NC(=O)C1CCN(C2=C(Cl)C(=O)c3ccccc3C2=O)CC1,-10.1%,-6.9%,-1.5,nt,-7.1%
CCOc1ccccc1N1CCN(c2nc(N)c(C#N)c(CC#N)c2C#N)CC1,?,i,2.6,-67.1*,2.7%
CCS(=O)(=O)C1=NN2C(=N)/C(=C\c3ccc(OS(=O)(=O)c4ccccc4)cc3)C(=O)N=C2S1,?,2.3%,-8.8,-78.6*,?
Nc1ccc(N(CCO)CCO)cc1,-17.6%,-8.1%,-51.8*,-0.6,-12.1%
COc1cc(/C=C/c2nc3ccccc3c(=O)[nH]2)cc(Br)c1O,106.2%,-5.7%,3.5,-0.8,0.5%
CN(C)/C=C/C(=O)c1ccc(-c2ccc(Cl)cc2Cl)o1,27.6%,2.4%,-9.7,-64.0*,10.4%
Cc1ccc(N2C(N)=C(C#N)C(c3cccs3)C3=C2CC(C)(C)CC3=O)cc1 (stereo not given),3.2%,0.9%,1.6,nt,-1.6%
Cc1ccccc1NC(=O)c1c(C)[nH]c(=S)c(C#N)c1-c1ccco1,6.4%,-8.1%,-8.3,-63.2*,5.6%
COc1ccc(C=NNC(=O)Cc2cc(=O)[nH][nH]2)c(OC)c1,nt,nt,-7.1,nt,nt
COC(=O)c1cc(Cl)ccc1NS(=O)(=O)C(F)(F)F,nt,nt,-0.1,nt,nt
O=C(CNc1cccc2ccccc12)N/N=C/C=C/c1ccco1,?,5.2%,1.6,2.2,-8.8%
CCCCCNC(=O)C(C1CC1)n1c(=O)c(-c2ccco2)nc2ccccc21 (stereo not given),nt,nt,-4.5,-23.6,nt
CCC1=NN2C(=N)/C(=C\c3cccn3-c3ccc(Cl)cc3)C(=O)N=C2S1,9.2%,-0.3%,-1.6,-5.7,1.4%
SMILES,Pin1 inh,Tb PGK inh,PI4K2A inh,PI5P4K alpha inh,Tb PFK block
COC(=O)[C@]12C[C@H](CC(=O)NCCCCc3ccccc3)C(=O)N(Cc3ccc(Cl)cc3Cl)C1=C[C@H](C(C)C)O[C@@H]2C1CC1,nt,nt,-3.8,nt,nt
CCC1=NN2C(=N)/C(=C\c3ccc(OCc4cc(=O)n5nc(CC)sc5n4)c(OC)c3)C(=O)N=C2S1,?,-16.2%,-6.3,-71.1*,-24.8%
N=C1/C(=C/c2ccc(-c3cccc(C(=O)O)c3)o2)C(=O)N=C2SC=C(c3ccccc3)N12,?,?,-5.7,-83.1*,-1.1%
O=C1Nc2cc(C(=O)NCCCN3CCCC3)ccc2S/C1=C/c1cccc(Cl)c1,nt,-8.5%,1.2,-51.4*,nt
Cc1oc(-c2ccc3c(c2)OCCO3)cc1C(=O)NCC(=O)O,5.2%,-1.7%,-4.0,-23.4,-2.3%
O=C(N/N=C/c1ccc(Sc2ccccn2)o1)c1cc2ccccc2cc1O,?,-4.5%,-24.5,-67.1*,-22.3%
N#C/C(=N\Nc1ccc(S(=O)(=O)N2CCc3ccccc32)cc1)C(N)=S,1.2%,1.7%,-11.4,-62.1*,-0.6%
COC1=CC(=O)C(O)=C(CCCCCCC/C=C/CCCCCCCC2=C(O)C(=O)C=C(OC)C2=O)C1=O,nt,?,-11.9,-75.1*,nt
CCCNC(=O)Nc1ccc2c(c1)C(=O)N(C)[C@H]1CC[C@@H](CC(=O)OC)O[C@H]1CO2,nt,nt,-5.1,nt,nt
